Measurements as given in PubChem BioAssay (Tox21).
Results filed as inconclusive are left out. Calls of active or inactive are those of the source. Unless noted, calls come from the whole dose curve; as a rule, active = well fitted curve in the direction sought with a large enough effect in the repeat runs; inconclusive = weak or mixed curves; inactive = no such curve, though single readings can be large; an effect the other way counts as inactive or inconclusive.

Key:
[1] = qHTS assay to test for compound auto fluorescence at 535 nm (green) in HEK293 cells (AID 720680)
[2] = qHTS assay to test for compound auto fluorescence at 460 nm (blue) in HEK293 cell free culture (AID 720681)
Procedure, shortened: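 Test compounds were pinned into cell-free culture medium (DMEM with 10% FBS) and fluorescence was read directly at Ex/Em 405/460 nm. Signals were expressed as fluorescence equivalents of triamterene, with DMSO vehicle as control.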

[3] = qHTS assay to test for compound auto fluorescence at 535 nm (green) in HEK293 cell free culture (AID 720682)
Procedure, shortened: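 Green-label autofluorescence (485 nm excitation, 535 nm emission) measured on compound added to cell-free culture medium (DMEM, 10% FBS). Output is expressed relative to fluorescein.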

[4] = qHTS assay to test for compound auto fluorescence at 590 nm (red) in HEK293 cell free culture (AID 720683)
Procedure, shortened: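 Tox21 10K library compounds were pinned into cell-free DMEM with 10% FBS and fluorescence was read at excitation 540 nm. Activity is expressed as Rose Bengal sodium equivalency.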

[5] = qHTS assay to test for compound auto fluorescence at 590 nm (red) in HepG2 cell free culture (AID 720684)
Procedure, shortened: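 Red fluorescence (540 nm excitation, 590 nm emission) was measured after compound transfer into cell-free MEM supplemented with 10% FBS. Values are equivalencies against Rose Bengal sodium.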

[6] = qHTS assay to test for compound auto fluorescence at 460 nm (blue) in HepG2 cell free culture (AID 720685)
Procedure, shortened: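 Compound (23 nL) or DMSO pinned into cell-free MEM with 10% FBS; blue fluorescence read at 405/460 nm excitation/emission, expressed as auto-fluorescence equivalency to triamterene.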

[7] = qHTS assay to test for compound auto fluorescence at 535 nm (green) in HepG2 cell free culture (AID 720686)
[8] = qHTS assay to test for compound auto fluorescence at 460 nm (blue) in HepG2 cells (AID 720687)
Procedure, shortened: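 Cells (2,000/well in MEM with 10% FBS) attached overnight at 37 C, then were exposed to compound or DMSO for 1 hr at 37 C, 5% CO2. Fluorescence read at Ex/Em 405/460 nm, expressed as triamterene-equivalent signal.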

[9] = target: Glucocorticoid receptor (Homo sapiens) (UniProt P04150); experiment: qHTS assay to identify small molecule agonists of the glucocorticoid receptor (GR) signaling pathway (AID 720691; active = well fitted activation curve with a large enough effect in the signal ratio in the repeat runs, not every such curve was filed as active; the % refers to the signal ratio)
Procedure, shortened: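 Agonist mode in a HeLa line carrying a GRE-controlled beta-lactamase reporter. Compounds act for 18 h at 37 C before a 2 h room-temperature FRET substrate step and fluorescence reading.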

[10] = target: Glucocorticoid receptor (Homo sapiens) (UniProt P04150); experiment: qHTS assay to identify small molecule antagonists of the glucocorticoid receptor (GR) signaling pathway (AID 720692; active = well fitted inhibition curve with a large enough effect in the signal ratio in the repeat runs, not every such curve was filed as active; the % refers to the signal ratio)
Procedure, shortened: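 Cells plated, rested 4 h at 37 C/5% CO2; compounds in DMSO pin-transferred; dexamethasone added to 5 nM final; 18 h at 37 C; B/G FRET substrate added, 2 h room temperature; fluorescence measured.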

[11] = qHTS assay to identify small molecule antagonists of the glucocorticoid receptor (GR) signaling pathway - cell viability counter screen (AID 720693); note: nearly all actives have a fitted effect of over 55% in size
[12] = qHTS assay for identifying genotoxic compounds that show differential cytotoxicity against isogenic chicken DT40 cell lines with known DNA damage response pathways - wild type cell line (AID 743012); note: nearly all actives have a fitted effect of over 60% in size
Procedure, shortened: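 Cells (DT40 wild type, 300/well) are treated with DMSO-dissolved compounds after a ~0.5 h pre-incubation and kept 40 h at 37 C/5% CO2. Viability is then measured by CellTiter-Glo luminescence following 30 min at room temperature.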

[13] = qHTS assay for identifying genotoxic compounds that show differential cytotoxicity against isogenic chicken DT40 cell lines with known DNA damage response pathways - Rev3 mutant cell line (AID 743014); note: nearly all actives have a fitted effect of over 55% in size
[14] = qHTS assay for identifying genotoxic compounds that show differential cytotoxicity against isogenic chicken DT40 cell lines with known DNA damage response pathways - Rad54/Ku70 mutant cell line (AID 743015); note: nearly all actives have a fitted effect of over 60% in size
[15] = qHTS assay to identify small molecule antagonists of the androgen receptor (AR) signaling pathway - cell viability counter screen (AID 743033; note: nearly all actives have a fitted effect of over 45% in size)
[16] = qHTS assay to identify small molecule antagonists of the androgen receptor (AR) signaling pathway using the MDA cell line - cell viability counter screen (AID 743041; note: nearly all actives have a fitted effect of over 45% in size)
Procedure, shortened: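 MDA-kb2 AR-luc human breast carcinoma cells (MMTV-luciferase, AR/GR responsive) were treated with compounds plus R1881 agonist for 16 h at 37 °C. Viability was read as CellTiter-Fluor fluorescence in the same wells as the reporter assay.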

[17] = qHTS assay to identify small molecule antagonists of the thyroid receptor (TR) signaling pathway - cell viability counter screen (AID 743064); note: nearly all actives have a fitted effect of over 50% in size
Procedure, shortened: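 GH3.TRE-Luc rat pituitary cells dosed after 4 hr plating, co-stimulated with T3 at 1 nM final, incubated 23.5 h at 37 C. Viability measured in the same wells by CellTiter-Fluor fluorescence after 30 min further at 37 C.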
% is set by controls: 0 for no effect and ±100 for the full control effect.

Sequence of Glucocorticoid receptor (Homo sapiens) (P04150 whole entry, looked up): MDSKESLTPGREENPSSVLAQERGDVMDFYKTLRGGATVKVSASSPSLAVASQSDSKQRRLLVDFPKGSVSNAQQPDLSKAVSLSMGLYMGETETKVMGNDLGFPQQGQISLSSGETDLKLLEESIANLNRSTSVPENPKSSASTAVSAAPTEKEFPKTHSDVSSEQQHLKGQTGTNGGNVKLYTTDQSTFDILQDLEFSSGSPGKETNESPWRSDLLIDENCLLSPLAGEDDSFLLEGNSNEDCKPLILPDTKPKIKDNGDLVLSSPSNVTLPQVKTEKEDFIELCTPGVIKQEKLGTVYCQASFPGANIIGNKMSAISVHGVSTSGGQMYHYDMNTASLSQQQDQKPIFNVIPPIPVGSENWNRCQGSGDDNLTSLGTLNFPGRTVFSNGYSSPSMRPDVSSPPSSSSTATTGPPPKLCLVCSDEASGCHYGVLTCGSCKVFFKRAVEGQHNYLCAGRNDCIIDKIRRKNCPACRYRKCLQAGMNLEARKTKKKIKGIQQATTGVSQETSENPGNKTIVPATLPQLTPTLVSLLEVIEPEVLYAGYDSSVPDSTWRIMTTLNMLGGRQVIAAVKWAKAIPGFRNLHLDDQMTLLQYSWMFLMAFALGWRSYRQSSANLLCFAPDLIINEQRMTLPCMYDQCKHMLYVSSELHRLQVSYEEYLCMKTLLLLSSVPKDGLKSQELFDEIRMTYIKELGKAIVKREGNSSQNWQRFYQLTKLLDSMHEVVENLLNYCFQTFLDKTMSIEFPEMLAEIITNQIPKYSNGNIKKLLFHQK

CCCCCO
inactive: outcome [1] | Potency [2] | outcome [3] | outcome [4] | outcome [5] | outcome [6] | outcome [7] | outcome [8] | Potency [9] | Potency [10] | Potency [11] | Potency [12] | Potency [13] | Potency [14] | Potency [15] | Potency [16] | Potency [17]

CCC(=O)O[C@@H]1C[C@H]2CC[C@]1(C)C2(C)C
inactive: outcome [1] | Potency [2] | outcome [3] | outcome [4] | outcome [5] | outcome [6] | outcome [7] | outcome [8] | Potency [9] | Potency [10] | Potency [11] | Potency [12] | Potency [13] | Potency [14] | Potency [15] | Potency [16] | Potency [17]

CC(C)CCCCCCCOC(=O)c1ccc(C(=O)OCCCCCCCC(C)C)c(C(=O)OCCCCCCCC(C)C)c1
inactive: outcome [1] | Potency [2] | outcome [3] | outcome [4] | outcome [5] | outcome [6] | outcome [7] | outcome [8] | Potency [9] | Potency [10] | Potency [11] | Potency [12] | Potency [13] | Potency [14] | Potency [15] | Potency [16] | Potency [17]

CCCCC(CC)COCCC#N (configuration not stated)
inactive: outcome [1] | Potency [2] | outcome [3] | outcome [4] | outcome [5] | outcome [6] | outcome [7] | outcome [8] | Potency [9] | Potency [10] | Potency [11] | Potency [12] | Potency [13] | Potency [14] | Potency [15] | Potency [17]

CC(COc1ccccc1)NC(C)C(O)c1ccc(O)cc1 (configuration not stated)
inactive: fluorescence, % of fluorescein [1] 0.0104% [at 18.6 µM] | fluorescence, % of fluorescent control [2] 0.128% [at 18.6 µM] | activity change [3] -0.0013% [at 18.6 µM] | fluorescence, % of fluorescent control [4] 0.208% [at 18.6 µM] | fluorescence, % of Rose Bengal [5] -0.0388% [at 18.6 µM] | fluorescence, % of fluorescent control [6] -0.0841% [at 18.6 µM] | fluorescence, % of fluorescein control [7] 0.0107% [at 18.6 µM] | fluorescence, % of fluorescent control [8] 0.0066% [at 18.6 µM] | Potency [9] | Potency [10] | Potency [11] | Potency [12] | Potency [13] | Potency [14] | Potency [15] | Potency [16] | Potency [17]

O=C(O)c1cc(C(=O)O)cc([N+](=O)[O-])c1
inactive: outcome [1] | Potency [2] | outcome [3] | outcome [4] | outcome [5] | outcome [6] | outcome [7] | outcome [8] | Potency [9] | Potency [10] | Potency [11] | Potency [12] | Potency [13] | Potency [14] | Potency [16]

COc1ccc(C(=O)Nc2ccccc2)cc1[N+](=O)[O-]
inactive: outcome [1] | Potency [2] | outcome [3] | outcome [4] | outcome [5] | outcome [6] | outcome [7] | outcome [8] | Potency [9] | Potency [10] | Potency [11] | Potency [15] | Potency [16] | Potency [17]

CC(C)(C(=O)O)c1ccc(C(O)CCCN2CCC(C(O)(c3ccccc3)c3ccccc3)CC2)cc1 (configuration not stated)
inactive: outcome [1] | Potency [2] | outcome [3] | outcome [4] | outcome [5] | outcome [6] | outcome [7] | outcome [8] | Potency [9] | Potency [10] | Potency [11] | Potency [15] | Potency [16] | Potency [17]
